From the supplement of paper PMC6897291

Tests used:
U-2932 [1] = assay: growth inhibition by drug alone (1 - RLU/untreated control) (fraction); higher = stronger inhibition; conditions: 177Lu-lilotomab satetraxetan 0 ug/ml
Method in brief: (§1)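 With or without 18 h pretreatment by a radiolabelled anti-CD37 antibody conjugate (~600 MBq/mg; 0.5 µg/ml RIVA, 1 µg/ml U-2932), RIVA and U-2932 cells were washed and plated at 3,000 cells/well. Pre-printed compound doses were 10/100 nM for RIVA and 10/1,000 nM for U-2932. Growth inhibition uses RealTime-Glo RLU relative to the untreated no-drug wells. The calculation is 1 − RLU/mean of 48 such wells per plate, with reads daily from day 3 after 1 h at 37°C.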

RIVA [2] = assay: as above; conditions: 177Lu-lilotomab satetraxetan 0 ug/ml
Method in brief: as §1

U-2932 [3] = assay: growth inhibition by drug plus 177Lu-lilotomab satetraxetan (1 - RLU/untreated control) (fraction); higher = stronger inhibition; conditions: 177Lu-lilotomab satetraxetan 1 ug/ml
Method in brief: as §1

RIVA [4] = assay: as above; conditions: 177Lu-lilotomab satetraxetan 0.5 ug/ml
Method in brief: as §1

Structure (SMILES) | growth inhibition by drug alone (U-2932 [1]; 10 nM, time (day): 3) | growth inhibition by drug alone (U-2932 [1]; 10 nM, time (day): 4) | growth inhibition by drug alone (U-2932 [1]; 10 nM, time (day): 5) | growth inhibition by drug alone (U-2932 [1]; 10 nM, time (day): 6) | growth inhibition by drug alone (U-2932 [1]; 1000 nM, time (day): 3) | growth inhibition by drug alone (U-2932 [1]; 1000 nM, time (day): 4) | growth inhibition by drug alone (U-2932 [1]; 1000 nM, time (day): 5) | growth inhibition by drug alone (U-2932 [1]; 1000 nM, time (day): 6) | growth inhibition by drug alone (RIVA [2]; 10 nM, time (day): 3) | growth inhibition by drug alone (RIVA [2]; 10 nM, time (day): 4) | growth inhibition by drug alone (RIVA [2]; 10 nM, time (day): 5) | growth inhibition by drug alone (RIVA [2]; 10 nM, time (day): 6) | growth inhibition by drug alone (RIVA [2]; 100 nM, time (day): 3) | growth inhibition by drug alone (RIVA [2]; 100 nM, time (day): 4) | growth inhibition by drug alone (RIVA [2]; 100 nM, time (day): 5) | growth inhibition by drug alone (RIVA [2]; 100 nM, time (day): 6) | growth inhibition by drug plus 177Lu-lilotomab satetraxetan (U-2932 [3]; 10 nM, time (day): 3) | growth inhibition by drug plus 177Lu-lilotomab satetraxetan (U-2932 [3]; 10 nM, time (day): 4) | growth inhibition by drug plus 177Lu-lilotomab satetraxetan (U-2932 [3]; 10 nM, time (day): 5) | growth inhibition by drug plus 177Lu-lilotomab satetraxetan (U-2932 [3]; 10 nM, time (day): 6) | growth inhibition by drug plus 177Lu-lilotomab satetraxetan (U-2932 [3]; 1000 nM, time (day): 3) | growth inhibition by drug plus 177Lu-lilotomab satetraxetan (U-2932 [3]; 1000 nM, time (day): 4) | growth inhibition by drug plus 177Lu-lilotomab satetraxetan (U-2932 [3]; 1000 nM, time (day): 5) | growth inhibition by drug plus 177Lu-lilotomab satetraxetan (U-2932 [3]; 1000 nM, time (day): 6) | growth inhibition by drug plus 177Lu-lilotomab satetraxetan (RIVA [4]; 10 nM, time (day): 3) | growth inhibition by drug plus 177Lu-lilotomab satetraxetan (RIVA [4]; 10 nM, time (day): 4) | growth inhibition by drug plus 177Lu-lilotomab satetraxetan (RIVA [4]; 10 nM, time (day): 5) | growth inhibition by drug plus 177Lu-lilotomab satetraxetan (RIVA [4]; 10 nM, time (day): 6) | growth inhibition by drug plus 177Lu-lilotomab satetraxetan (RIVA [4]; 100 nM, time (day): 3) | growth inhibition by drug plus 177Lu-lilotomab satetraxetan (RIVA [4]; 100 nM, time (day): 4) | growth inhibition by drug plus 177Lu-lilotomab satetraxetan (RIVA [4]; 100 nM, time (day): 5) | growth inhibition by drug plus 177Lu-lilotomab satetraxetan (RIVA [4]; 100 nM, time (day): 6)
CCc1cc(-c2n[nH]c(C)c2-c2ccc3c(c2)OCCO3)c(O)cc1O | 0.113 | 0.047 | -0.0381 | -0.212 | 0.0202 | -0.0494 | -0.116 | -0.126 | -0.0752 | -0.183 | -0.489 | -0.797 | -0.563 | -0.433 | -0.46 | -0.629 | 0.0102 | 0.053 | 0.0491 | 0.0788 | 0.0475 | 0.0422 | 0.0841 | 0.183 | 0.478 | 0.547 | 0.565 | 0.581 | 0.363 | 0.462 | 0.473 | 0.48
CNC(=O)c1ccccc1Sc1ccc2c(/C=C/c3ccccn3)n[nH]c2c1 [Axitinib] | -0.00761 | 0.0176 | 0.0231 | -0.0205 | 0.0126 | 0.0489 | -0.0091 | -0.0631 | -0.0928 | -0.118 | -0.216 | -0.609 | -0.116 | -0.0759 | -0.117 | -0.195 | 0.0328 | 0.0444 | 0.0505 | 0.163 | -0.0364 | 0.0807 | 0.114 | 0.196 | 0.405 | 0.507 | 0.522 | 0.533 | 0.439 | 0.479 | 0.492 | 0.484
N#Cc1ccc(C(c2ccc(C#N)cc2)n2cncn2)cc1 [Letrozole] | -0.0916 | -0.0615 | -0.0521 | 0.00419 | -0.0775 | -0.0542 | -0.0553 | -0.0728 | -0.194 | -0.245 | -0.249 | -0.307 | -0.0878 | -0.169 | -0.207 | -0.242 | -0.121 | -0.0795 | -0.0651 | 0.00121 | -0.131 | -0.067 | -0.0375 | 0.0441 | 0.418 | 0.498 | 0.524 | 0.535 | 0.319 | 0.397 | 0.409 | 0.401
c1ccc(-c2nn3c(c2-c2ccnc4cc(OCCN5CCOCC5)ccc24)CCC3)nc1 | 0.0304 | 0.0254 | 0.0259 | -0.126 | 0.0168 | -0.0245 | -0.0928 | -0.157 | -0.0878 | -0.000924 | -0.142 | -0.487 | -0.472 | -0.252 | -0.3 | -0.522 | 0.0114 | 0.0692 | 0.139 | 0.155 | -0.0195 | 0.0208 | 0.0497 | 0.121 | 0.46 | 0.581 | 0.585 | 0.558 | 0.237 | 0.413 | 0.439 | 0.459
Nc1ccc(C(=O)Nc2cccc(-c3nc(N4CCOCC4)c4oc5ncccc5c4n3)c2)cn1 | 0.123 | 0.0927 | 0.0179 | -0.0139 | 0.195 | 0.203 | 0.118 | 0.206 | -0.00332 | -0.02 | -0.0954 | -0.385 | 0.0916 | 0.0201 | 0.0261 | -0.0381 | 0.00496 | 0.0368 | 0.0937 | 0.133 | 0.163 | 0.259 | 0.223 | 0.329 | 0.467 | 0.548 | 0.558 | 0.579 | 0.541 | 0.566 | 0.558 | 0.533
C[C@]12CC[C@@H]3c4ccc(O)cc4CC[C@H]3[C@@H]1CC[C@@H]2O [Estradiol] | 0.0973 | 0.0727 | -0.00691 | -0.0255 | 0.0487 | 0.0434 | -0.00409 | -0.0239 | 0.262 | 0.163 | 0.098 | -0.022 | 0.0522 | 0.0345 | -0.0106 | -0.0996 | 0.0604 | 0.113 | 0.146 | 0.26 | 0.0789 | 0.106 | 0.106 | 0.215 | 0.509 | 0.574 | 0.594 | 0.601 | 0.584 | 0.611 | 0.607 | 0.585
COc1cc2ncnc(Nc3cccc(Br)c3)c2cc1OC | 0.0352 | 0.0294 | -0.0462 | -0.213 | -0.0358 | -0.00581 | -0.044 | -0.226 | -0.0227 | 0.0203 | -0.0662 | -0.376 | -0.0939 | -0.0578 | -0.0794 | -0.167 | -0.0269 | -0.00153 | 0.00885 | 0.0642 | -0.0997 | 0.0384 | 0.0191 | 0.0515 | 0.308 | 0.458 | 0.483 | 0.516 | 0.349 | 0.482 | 0.487 | 0.467
